Among all 6,200 compounds or so, about 2,900 (47%) were called active. The set was probably picked from earlier hits. The list shows a part of the results. Values without a mark were called inactive. No stated cut-off is given here; in the data, active means inhibition above about 50%; inactive means the rest.

A short description of this test: Mycobacterium tuberculosis growth inhibition, primary screen (AID 1259343). The note with it: inhibition: at 10 µM, hits give high values; outcome: 10 uM.
Turning to `O=C(/C=C/c1ccc([N+](=O)[O-])s1)Nc1ccc(F)cc1F`, the inhibition – broadly, the relative decrease from the control value, in per cent – is 99.5% (active).
As for `O=C1CCc2c(OCc3ncc(-c4cccc(Cl)c4)o3)cccc21`, the inhibition was 39.9%.
Consider `O=c1c(Sc2ccc(Cl)cc2)c(O)c2c(n1-c1ccccc1)CCCC2`, for which the inhibition was 40.5%.
For `O=C(NCCOc1cc(N2CCCCC2)ncn1)Nc1ccccc1Cl`, the inhibition was 56% (active).
For `CN(CCCC1CCCC1)C(=O)c1cnon1`, the inhibition is 12.9%.
As to `Cc1c(C(=O)NCc2ccco2)c(C2CC2)nn1-c1ccc(Cl)c(Cl)c1`, the inhibition is 91% (active).
Regarding `O=C(CCl)N1CCN(Cc2ccc(Cl)s2)CC1`, the inhibition is -19.9%.
Consider `O=C(Nc1ccc(C(F)(F)F)cc1Cl)c1cc([N+](=O)[O-])[nH]n1`, for which the inhibition is 102% (active).
The result for `CC1(C)OC(=O)C(=CNc2ccc3ccccc3c2)C(=O)O1` reads 20.6%; that for `CC(=O)CSc1nc(C)nc2sc3c(c12)CCCC3`, 10%.
With `COCC(=O)Nc1nc2ccccc2n1C1CCCCC1`, the inhibition was 14.7%.
As to `O=C1Oc2ccccc2C1=Cc1c(Cl)cccc1Cl`, the inhibition was 59% (active).
As for `O=C1C(=O)N(C2CCCC2)C(=O)N1CC1CCCCC1`, the inhibition is -11.3%.
As for `Cc1ccccc1C1c2[nH]c3ccccc3c2CCN1C(=O)c1cccc(C#CC(C)(C)O)c1` (configuration not stated), the inhibition is -3.93%.
`O=C(CN1CCc2ccccc2C1)NCC1CCN(c2ccccc2)C1` (configuration not stated): the inhibition was 91.3% (active).
Turning to `O=S(=O)(NC(C1CC1)C1CC1)c1cccc(Br)c1`, the inhibition is 14.3%.
Take `CCc1ccc(CNC(=O)c2cc(C)sc2C)s1`: the inhibition was 54.8% (active).
Consider `CCCc1cc(=O)[nH]c(-n2nc(C)cc2NC(=O)c2cccc3ccccc23)n1`, for which the inhibition was 102% (active).
Regarding `Cc1ccc2c(c1)-c1c(s[s+]c1SCC(=O)c1ccccc1)C(C)(C)N2`, the inhibition is 18.9%.
Consider `O=S(=O)(NCCCC1CCCCC1)N1CCCCCC1`, for which the inhibition is 26.3%.
For `Cc1ccc(-c2ccc(=O)n(Cc3ccccc3F)n2)cc1`, the inhibition is 28.8%.
For `O=c1cc(CSc2nc3ncc(Cl)cc3[nH]2)nc2ccc(Br)cn12`, the inhibition was 101% (active).
In the case of `CCC(C)(C)NC(=O)c1ccc2c(c1)S(=O)(=O)c1ccccc1C2=O`, the inhibition is 14.8%.
Take `C=CCN(CC(O)COc1ccccc1)CC1CC(c2ccccc2)=NO1` (configuration not stated): the inhibition was 20.8%.
Then `O=C1C=C2C(=CCOC2O)O1` (configuration not stated), with 98.2% (active); and `OCc1ccccc1-c1ccc(-c2nc(CCc3ccccc3)no2)cn1`, with 75.2% (active).
As for `Cc1csc(CCNC(=O)C2CC2c2ccc(Cl)cc2)n1` (configuration not stated), the inhibition was 79.1% (active).
The result for `Cc1ccc(Cl)c2sc(NCCN(C)C)nc12` reads 36.2%; that for `Cc1ccccc1CN1CCN2C(C(=O)Nc3ccc(-n4cccc4)cc3)=COC2=NC1=O`, 88.2% (active); that for `CN(C)C=Nc1nc(-c2ccccc2)c(-c2ccccc2)s1`, 15.9%.
Turning to `CCOc1ccc(C(=O)Nc2cc(-c3cccs3)nn2-c2nc(C)cc(=O)[nH]2)cc1`, the inhibition was 93.9% (active).
As for `CCc1nnc(NC(=O)c2ccc(O)c(Cl)c2)s1`, the inhibition was 81.3% (active).
As to `COC(=O)C(C)Sc1nc2sc3c(c2c(=O)n1Cc1ccccc1)CCC3` (configuration not stated), the inhibition was 83.9% (active).
With `O=C(CSC1=NCCS1)N1c2ccccc2Sc2ccccc21`, the inhibition was 27.6%.
Regarding `O=C(Cc1ccc2c(c1)CCC2)NCCc1ccc2c(c1)OCCO2`, the inhibition is 37.8%.
In the case of `Cc1ccc(-c2nnc(SCc3c(C)noc3C)o2)cc1`, the inhibition is 79% (active).
As to `CN(Cc1cc(-c2ccccc2)no1)Cc1cccc2nonc12`, the inhibition was 27.9%.
For the molecule `CSc1ccc(C=CC(=O)c2ccc3c(c2)OCCO3)cc1`, the inhibition was -10.1%.
The result for `COc1ccc(/C=C(/C#N)c2c[nH]c3ccccc23)cc1` reads 33.9%; that for `Fc1ccccc1-c1noc2nc(NC3CC3)ccc12`, 70.5% (active); that for `Cc1ccc(-c2noc(CN3CCCc4ccccc43)n2)cc1`, 101% (active).
As for `CC(=O)Nc1ccc(OCc2nnsc2Cl)cc1`, the inhibition is 85.4% (active).
As to `CN=c1scc(C)n1N=Cc1cc(Br)c(O)c(Br)c1`, the inhibition was -24.1%.
For the molecule `N#Cc1c(-c2ccc(Br)cc2)csc1N1CCCCC1`, the inhibition was 38.9%.
Then `Cc1ccccc1CC1(CO)CCCN(C(=O)CCC(F)(F)F)C1` (configuration not stated), with 29.1%; and `O=S(=O)(Nc1ccc(Br)cc1)c1ccc(Cl)s1`, with 95.3% (active); and `CN(CCCc1ccccc1)Cc1nc(C2CC2)no1`, with 78.2% (active).
The result for `CC1CCc2c(sc3nc(-c4ccc(N(C)C)cc4)nc(N4CCNCC4)c23)C1` (configuration not stated) reads 94.9% (active); that for `CC(C)Oc1ccc(-c2cc(C(=O)NN=Cc3cccs3)[nH]n2)cc1`, 68.8% (active); that for `COc1cc(-c2cccc(O)c2)ncn1`, 93.2% (active).
As to `Nc1ccc2oc(CCc3ccccc3)nc2c1`, the inhibition was 33%.
Then `Cc1ccc(CSc2nc(CC(=O)NC3CCCCC3)cs2)cc1`, with 81.7% (active).
Then `Cc1cc(NC(=O)CNCc2csc(-c3cnccn3)n2)ccc1Cl`, with 77.5% (active); and `CCCSc1nnc(SCC(=O)Nc2nc(C)cs2)s1`, with 90.9% (active); and `Cc1ccc(-c2nnc(SCC(=O)NC(C)C(C)C)o2)cc1` (configuration not stated), with 87.3% (active).
As for `[O-]/[N+](Cc1ccccc1)=N/OCc1ccccc1`, the inhibition was 83.2% (active).
Regarding `Cc1oc(-n2cccc2)c(C#N)c1C(=O)OCc1cc(=O)n2c(C)csc2n1`, the inhibition was -7.14%.
Regarding `O=S(=O)(/C=C/c1ccccc1)NCCc1cccc2ccccc12`, the inhibition was 6.24%.
Consider `O=C1/C(=C/c2csnn2)CCOc2cc(Br)ccc21`, for which the inhibition was 32.8%.
For the molecule `O=C(NNC(=O)C1C2C=CC(C2)C1C(=O)O)c1ccc(OC2CCCC2)cc1` (configuration not stated), the inhibition is 97.7% (active).
With `COC(=O)c1ccc(NC(=O)N2CCCC(C(=O)c3sccc3C)C2)cc1` (configuration not stated), the inhibition was -5.44%.
As to `O=C(Cc1cc(-c2cc3ccccc3o2)on1)Nc1ccon1`, the inhibition was 18.9%.
Regarding `CC(OC1CC(=O)CC2C(=O)c3ccccc3C(=O)C12)c1ccccc1` (configuration not stated), the inhibition was 94.3% (active).
For the molecule `Fc1ccc(NN=Cc2ccc(F)c(F)c2)c(F)c1`, the inhibition is 40.3%.
With `CN(Cc1ccccc1)Cc1cc(C(=O)NCc2cccc(F)c2F)no1`, the inhibition is 38.5%.
As to `CCCc1nc(N2CCNCC2)c2c(C)nn(-c3ccc(F)cc3)c2n1`, the inhibition was 42%.
For the molecule `COc1cccc(-c2cc3c(Nc4ccc5c(c4)OCCO5)nccc3n2C)c1`, the inhibition is 61.1% (active).
Then `CSCCCNC(=O)c1ccc(-c2ccc(F)cc2)s1`, with 2.44%; and `COc1cccc2c1OCCCN(Cc1nc(-c3ccc(C(F)(F)F)cc3)oc1C)C2`, with 23.4%; and `CN(C)Cc1ccc2ccc3cccc4ccc1c2c34`, with 90.5% (active).
Then `Cc1sc2nc[nH]c(=S)c2c1C`, with 88.8% (active).
In the case of `O=C(Nc1ncccc1OCC1CCCCC1)c1cscn1`, the inhibition was 55.5% (active).
In the case of `Cc1cc(C)cc(CN2CCC(CCc3ccc(C(F)(F)F)cc3)CC2)c1`, the inhibition is -22.4%.
Then `COc1ccc(C(N)=S)cc1`, with 68.6% (active).
Regarding `COc1ccc(C(NC(=O)c2ccc(C)s2)C2CC2)cc1` (configuration not stated), the inhibition is 83.9% (active).
The result for `C(=NNC1=Nc2cccc3cccc1c23)c1ccccc1` reads 15.1%; that for `O=S(=O)(Nc1ccc(F)c(F)c1F)c1ccc(Cl)c2ncccc12`, 63% (active).
In the case of `Brc1ccc2c(c1)CN(Cc1ccc3c(c1)OCO3)CO2`, the inhibition was 1.53%.
Consider `Cc1ccc(-c2ccc(C3=CC(C)(C)OC3=O)cc2)cc1`, for which the inhibition is 43.7%.
With `CCOc1nc(NC(C)c2ccccc2)ncc1Br` (configuration not stated), the inhibition was 28%.
Regarding `CCCCCCSC1=C(C#N)C2(CCCCC2)C(C#N)C(=O)N1` (configuration not stated), the inhibition was 4.19%.
Then `CC(=O)c1cc(CN2CCC(C(=O)Nc3cccc(-c4cccc(F)c4)c3)CC2)cs1`, with 91.3% (active).
`Cc1nc(CSc2ccc(C(=O)NNC(=O)c3ccc4c(c3)OCCO4)cc2)cs1`: the inhibition was 95.3% (active).
Consider `CC(Oc1ccc(C(N)=O)cc1)C(=O)c1ccc(Br)cc1` (configuration not stated), for which the inhibition was 71.9% (active).
For `COc1ccc(Cl)cc1C(=O)Nc1cc(C2CC2)nn1-c1nc(C)cc(=O)[nH]1`, the inhibition was 99.9% (active).
The result for `CC(NC(=O)COC(=O)c1ccccc1O)c1cccs1` (configuration not stated) reads 88.8% (active).
For the molecule `N#Cc1c(C(F)(F)F)cc(=O)n2c1[nH]c1ccccc12`, the inhibition is 101% (active).
Consider `O=[N+]([O-])c1ccc(N2CCNCC2)cc1NC1C2CC3CC(C2)CC1C3` (configuration not stated), for which the inhibition is 83.1% (active).
Then `N=C1C2=C3Sc4ccccc4N3CCCC2=NN1c1ccc(Cl)cc1`, with 13.7%; and `CN[C@H](CC(C)C)C(=O)N[C@H]1C(=O)N[C@@H](CC(N)=O)C(=O)N[C@H]2C(=O)N[C@H]3C(=O)N[C@H](C(=O)N[C@H](C(=O)O)c4cc(O)cc(O)c4-c4cc3ccc4O)[C@H](O)c3ccc(c(Cl)c3)Oc3cc2cc(c3O[C@@H]2O[C@H](CO)[C@@H](O)[C@H](O)[C@H]2O[C@H]2C[C@](C)(N)[C@H](O)[C@H](C)O2)Oc2ccc(cc2Cl)[C@H]1O`, with 49.3%; and `Cc1ccc(Cl)c2sc(N3CCNCC3)nc12`, with 100% (active).
In the case of `COc1cccc(-c2ccccc2NC(=O)C2CCN(CCC(C)c3ccc(C)o3)CC2)c1` (configuration not stated), the inhibition was 80.1% (active).
As for `Cc1ccc(CNc2ncnc3[nH]ncc23)o1`, the inhibition was 99.6% (active).
On to `CNC(=O)c1ccccc1NC(=O)c1ccc(C)c(Br)c1`, for which the inhibition is 23.1%.
Turning to `COc1ccc(CN(C(=O)Nc2cccc(Cl)c2)C2CC2)cc1`, the inhibition is -5.25%.
For `COCCn1c(=S)[nH]c2sc3c(c2c1=O)CCC(C)C3` (configuration not stated), the inhibition was -21.7%.
Then `Cc1ccc(Cn2ncc3c(Nc4ccc(C)cc4)ncnc32)cc1`, with 35.1%.
